Growth data for 16 molecules are collected here from the supplement of paper PMC9262897, “Low-cost anti-mycobacterial drug discovery using engineered E. coli” (Nature Communications, 2022).

Common to all, as to test: growth (OD600 after 10 h); higher = more growth (less inhibition)
Experiment [1] relates to E. coli TESEC Alr+ wild-type control. The settings on record: compound 0.1 mM; raw OD600 reference: median of DMSO wells 0.241, cell-free background 0.041. As to the method: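 TESEC Mtb Alr E. coli, or the Alr+ wild-type control, in 384-well plates with Prestwick library compounds at 0.1 mM and 1% DMSO, across arabinose induction levels of 1E3 to 1E7 nM. Growth is read as OD600 after 10 h at 37 °C in triplicate biological replicates.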

In experiment [2] the test system is E. coli TESEC Mtb Asd. The settings on record: compound 0.1 mM. As to the method:
(§1)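 TESEC E. coli strains in which the native enzyme is deleted and replaced by arabinose-inducible Mtb Asd, DapB, CysH or TrpD, each grown in its selective medium. Strains were screened against the Prestwick library at 0.1 mM and 1% DMSO in 384-well format at low and high arabinose induction. Growth is read as OD600 after 10 h in triplicate.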

The subject of experiment [3] is E. coli TESEC Mtb DapB. The settings on record: compound 0.1 mM. As for the experimental part:
as §1

Experiment [4] deals with E. coli TESEC Alr+ wild-type control. The settings on record: compound 0.1 mM; raw OD600 reference: median of DMSO wells 0.49, cell-free background 0.052. As for the experimental part:
(§2)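 TESEC Mtb Alr E. coli (ΔaraC ΔtolC ΔentC Δalr ΔdadX, arabinose-inducible Mtb Alr) or the Alr+ wild-type control strain, grown in defined M9-fructose medium without D-alanine in 96-well plates with Prestwick library compounds at 0.1 mM and 1% DMSO. Low Alr induction is 0.1 µM arabinose and high induction is 10 mM arabinose.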

Experiment [5] deals with E. coli TESEC Mtb Alr. The settings on record: compound 0.1 mM. As to the method: as §2
Where [6] appears, read: arabinose induction (level): High, raw OD600 reference: median of DMSO wells 0.331, cell-free background 0.041.
Setting [7] is: arabinose induction (level): Low, raw OD600 reference: median of DMSO wells 0.417, cell-free background 0.041.
Where [8] appears, read: arabinose induction (level): High, raw OD600 reference: median of DMSO wells […], cell-free background 0.041.
Where [9] appears, read: arabinose induction (level): Low, raw OD600 reference: median of DMSO wells 0.227, cell-free background 0.041.
The mark [10] stands for this setting: arabinose 100 nM, raw OD600 reference: median of DMSO wells 0.413, cell-free background 0.052.
The mark [11] stands for this setting: arabinose 10000000 nM, raw OD600 reference: median of DMSO wells […], cell-free background 0.052.

Where a name gives a salt, the structure may show the parent alone. ± gives the standard deviation of the averaged measurements.

Take `O=C1C(CC[S+]([O-])c2ccccc2)C(=O)N(c2ccccc2)N1c1ccccc1` (centres undefined) [Sulfinpyrazone]: the growth in experiment [1] was 0.167 ± 0.0026; in experiment [2] (setting [6]) it was 0.26 ± 0.063; in experiment [2] (setting [7]), 0.316 ± 0.087; in experiment [3] (setting [8]), 0.182 ± 0.0043; in experiment [3] (setting [9]) it was 0.203 ± 0.023; in experiment [4], 0.542 ± 0.093. Besides, the growth in experiment [5] (setting [10]) came to 0.38 ± 0.0087; in experiment [5] (setting [11]), 0.33 ± 0.011.
With `Cc1nccn1CC1CCc2c(c3ccccc3n2C)C1=O` (centres undefined) [Ondansetron Hydrochloride], the growth in experiment [1] came to 0.195 ± 0.004; in experiment [2] (setting [6]), 0.432 ± 0.06; in experiment [2] (setting [7]) it was 0.191 ± 0.011; in experiment [3] (setting [8]), 0.229 ± 0.013; in experiment [3] (setting [9]), 0.183 ± 0.004; in experiment [4], 0.526 ± 0.11. For the same molecule, the growth is 0.365 ± 0.013 in experiment [5] (setting [10]) and 0.384 ± 0.0066 in experiment [5] (setting [11]).
On to `Cc1c(OCC(F)(F)F)ccnc1C[S+]([O-])c1nc2ccccc2[nH]1` (centres undefined) [Lansoprazole], for which the growth in experiment [1] turned out to be 0.131 ± 0.0017; in experiment [2] (setting [6]) it was 0.236 ± 0.024; in experiment [2] (setting [7]), 0.191 ± 0.0085; in experiment [3] (setting [8]), 0.175 ± 0.0097; in experiment [3] (setting [9]), 0.203 ± 0.02; in experiment [4], 0.377 ± 0.011. Moreover, the growth in experiment [5] (setting [10]) turned out to be 0.363 ± 0.035; in experiment [5] (setting [11]), 0.163 ± 0.025.
With `COC(=O)Nc1nc2cc(C(=O)c3cccs3)ccc2[nH]1` [Nocodazole], the growth is 0.251 ± 0.0038 in experiment [1]; 0.345 ± 0.023 in experiment [2] (setting [6]); 0.415 ± 0.034 in experiment [2] (setting [7]); 0.186 ± 0.0079 in experiment [3] (setting [8]); 0.215 ± 0.044 in experiment [3] (setting [9]); 0.465 ± 0.044 in experiment [4]. Moreover, the growth in experiment [5] (setting [10]) was determined as 0.419 ± 0.0079; in experiment [5] (setting [11]), 0.382 ± 0.044.
With `Nc1ccc(S(=O)(=O)Nc2ncccn2)cc1` [Sulfadiazine], the growth amounted to 0.257 ± 0.0066 in experiment [1]; 0.374 ± 0.043 in experiment [2] (setting [6]); 0.414 ± 0.0071 in experiment [2] (setting [7]); 0.184 ± 0.015 in experiment [3] (setting [8]); 0.187 ± 0.023 in experiment [3] (setting [9]); 0.464 ± 0.054 in experiment [4]. Moreover, the figures for the growth in experiment [5] (setting [10]) and in experiment [5] (setting [11]) were 0.411 ± 0.011 and 0.312 ± 0.066, respectively.
Regarding `CCn1cc(C(=O)O)c(=O)c2cc(F)c(N3CCNCC3)nc21` [Enoxacin], the growth was 0.0456 ± 0.0012 in experiment [1]; 0.0919 ± 0.024 in experiment [2] (setting [6]); 0.0687 ± 0.0059 in experiment [2] (setting [7]); 0.06527 ± 0.00061 in experiment [3] (setting [8]); 0.061 ± 0.0086 in experiment [3] (setting [9]); 0.05513 ± 0.00042 in experiment [4]. Further, the results for the growth in experiment [5] (setting [10]) and in experiment [5] (setting [11]) were 0.0588 ± 0.0019 and 0.05293 ± 0.00025, respectively.
For `COc1cc([S+](C)[O-])ccc1-c1nc2cccnc2[nH]1` (centres undefined) [Sulmazole], the growth in experiment [1] turned out to be 0.227 ± 0.0056; in experiment [2] (setting [6]), 0.231 ± 0.039; in experiment [2] (setting [7]) it was 0.387 ± 0.049; in experiment [3] (setting [8]), 0.18 ± 0.0052; in experiment [3] (setting [9]), 0.209 ± 0.0037; in experiment [4], 0.4254 ± 0.0034. In addition, the growth came out at 0.392 ± 0.0053 in experiment [5] (setting [10]) and 0.342 ± 0.034 in experiment [5] (setting [11]).
Turning to `CCCCC[C@H](O)/C=C/[C@H]1[C@H](O)CC(=O)[C@@H]1CCCCCCC(=O)O` [Alprostadil], the growth turned out to be 0.215 ± 0.0055 in experiment [1]; 0.243 ± 0.046 in experiment [2] (setting [6]); 0.279 ± 0.082 in experiment [2] (setting [7]); 0.154 ± 0.008 in experiment [3] (setting [8]); 0.177 ± 0.032 in experiment [3] (setting [9]); 0.503 ± 0.07 in experiment [4]. Moreover, the growth came out at 0.364 ± 0.018 in experiment [5] (setting [10]) and 0.299 ± 0.017 in experiment [5] (setting [11]).
Turning to `Cc1cc(-c2ccccc2)nnc1NCCN1CCOCC1` [Minaprine dihydrochloride], the growth in experiment [1] turned out to be 0.227 ± 0.0047; in experiment [2] (setting [6]), 0.212 ± 0.028; in experiment [2] (setting [7]), 0.342 ± 0.074; in experiment [3] (setting [8]), 0.185 ± 0.0026; in experiment [3] (setting [9]) it was 0.225 ± 0.045; in experiment [4], 0.498 ± 0.045. Further, the growth came to 0.409 ± 0.0057 in experiment [5] (setting [10]) and 0.318 ± 0.029 in experiment [5] (setting [11]).
`COC(=O)C1=C(C)NC(C)=C(C(=O)OCC(C)C)C1c1ccccc1[N+](=O)[O-]` (centres undefined) [Nisoldipine]: the growth came out at 0.0411 ± 0.00044 in experiment [1]; 0.0578 ± 0.0013 in experiment [2] (setting [6]); 0.0593 ± 0.0039 in experiment [2] (setting [7]); 0.122 ± 0.0061 in experiment [3] (setting [8]); 0.114 ± 0.0044 in experiment [3] (setting [9]); 0.433 ± 0.007 in experiment [4]. In addition, the growth in experiment [5] (setting [10]) stood at 0.386 ± 0.0062; in experiment [5] (setting [11]) it was 0.223 ± 0.012.
`Clc1ccc(C(Cn2ccnc2)OCc2csc3c(Cl)cccc23)c(Cl)c1` (centres undefined) [Sertaconazole nitrate]: the growth turned out to be 0.0563 ± 0.0014 in experiment [1]; 0.0594 ± 0.0039 in experiment [2] (setting [6]); 0.0635 ± 0.0047 in experiment [2] (setting [7]); 0.0687 ± 0.0033 in experiment [3] (setting [8]); 0.0671 ± 0.0089 in experiment [3] (setting [9]); 0.129 ± 0.036 in experiment [4]. For the same molecule, the growth stood at 0.12 ± 0.024 in experiment [5] (setting [10]) and 0.123 ± 0.0052 in experiment [5] (setting [11]).
Consider `C[N+](C)(C)CCCCCC[N+](C)(C)C` [Hexamethonium dibromide dihydrate], for which the growth in experiment [1] came to 0.247 ± 0.0066; in experiment [2] (setting [6]) it was 0.344 ± 0.048; in experiment [2] (setting [7]) it was 0.454 ± 0.015; in experiment [3] (setting [8]), 0.205 ± 0.014; in experiment [3] (setting [9]), 0.233 ± 0.042; in experiment [4], 0.536 ± 0.007. For the same molecule, the growth is 0.425 ± 0.0087 in experiment [5] (setting [10]) and 0.384 ± 0.015 in experiment [5] (setting [11]).
Take `Cc1cn([C@H]2C=C[C@@H](CO)O2)c(=O)[nH]c1=O` [Stavudine]: the growth in experiment [1] stood at 0.163 ± 0.01; in experiment [2] (setting [6]) it was 0.157 ± 0.013; in experiment [2] (setting [7]), 0.158 ± 0.0091; in experiment [3] (setting [8]) it was 0.192 ± 0.015; in experiment [3] (setting [9]), 0.178 ± 0.0066; in experiment [5] (setting [10]), 0.417 ± 0.011. Also, the growth in experiment [5] (setting [11]) was 0.218 ± 0.012.
For `C[C@@H]1C[C@H]2[C@@H]3C[C@H](F)C4=CC(=O)C=C[C@]4(C)[C@@]3(Cl)[C@@H](O)C[C@]2(C)[C@H]1C(=O)COC(=O)C(C)(C)C` [Clocortolone pivalate], the growth stood at 0.24 ± 0.0038 in experiment [1]; 0.198 ± 0.0099 in experiment [2] (setting [6]); 0.322 ± 0.059 in experiment [2] (setting [7]); 0.21 ± 0.0076 in experiment [3] (setting [8]); 0.254 ± 0.0078 in experiment [3] (setting [9]); 0.433 ± 0.0058 in experiment [5] (setting [10]). Moreover, in experiment [5] (setting [11]), the growth was 0.377 ± 0.017.
For `CNCCCC1c2ccccc2C=Cc2ccccc21` [Protriptyline hydrochloride], the growth in experiment [1] is 0.177 ± 0.013; in experiment [2] (setting [6]), 0.153 ± 0.0035; in experiment [2] (setting [7]), 0.263 ± 0.058; in experiment [3] (setting [8]), 0.164 ± 0.039; in experiment [3] (setting [9]), 0.21 ± 0.011; in experiment [5] (setting [10]), 0.402 ± 0.013. This molecule came in with a growth in experiment [5] (setting [11]) of 0.313 ± 0.018.
Take `COCCOC(=O)C1=C(C)NC(C)=C(C(=O)OC(C)C)C1c1cccc([N+](=O)[O-])c1` (centres undefined) [Nimodipine]: the growth came out at 0.18 ± 0.017 in experiment [1]; 0.274 ± 0.024 in experiment [2] (setting [6]); 0.487 ± 0.0068 in experiment [2] (setting [7]); 0.169 ± 0.016 in experiment [3] (setting [8]); 0.197 ± 0.037 in experiment [3] (setting [9]); 0.404 ± 0.025 in experiment [5] (setting [10]). For the same molecule, in experiment [5] (setting [11]), the growth is 0.0716 ± 0.011.
